Measured values from PubChem BioAssay.
Activity calls are given as the source filed them.

Columns and labels:
[1] = test system: Human papillomavirus type 1a protein E7 (residues 44-93); assay: HPV1a E7 fragment binders on microarrays, primary screen, biochemical, small-molecule microarray, residues 44-93, 635 nm fluorescence (AID 1108); conditions: small-molecule microarray binding, fluorescence 635 nm; higher = more signal;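 further: E7 fragment applied at 1 µg/mL in TBST for 1 h at 4 C; score combines spot fluorescence with its signal to noise ratio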
[2] = modulators of HCV replicon luciferase signal, primary screen, HCV replication inhibitor project, Huh7 cells, luciferase reporter (AID 1109); conditions: 48 h, higher = more signal;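 further: huh7 hepatoma cells harbouring a luciferase neomycin HCV replicon reporter; luciferase luminescence as measure of HCV replicon replication; test concentration not given here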
[3] = molecular target: Left-right determination factor 2 (Homo sapiens) (UniProt O00292); assay: LEFTY2 binders on small-molecule microarrays, primary screen, biochemical, small-molecule microarray, 635 nm fluorescence scan (AID 1110); conditions: LEFTY2 binding, higher = more signal
[4] = molecular target: Calmodulin-1 (Homo sapiens) (UniProt P0DP23); assay: CALM1 binders on microarrays, EGTA buffer, profiling panel, biochemical, small-molecule microarray, Cy5-labelled CALM1 (AID 1111); conditions: Cy5-CALM1 binding fluorescence, higher = more signal;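 further: labelled calmodulin applied in Tris saline Tween buffer holding calcium plus EGTA and DTT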
[5] = molecular target: Calmodulin-1 (Homo sapiens) (UniProt P0DP23); assay: calcium-bound CALM1 binders on microarrays, profiling panel, artefact control for SMM control-protein annotation, biochemical, small-molecule microarray, Cy5-labelled CALM1, plus calcium (AID 1112); conditions: Cy5-CALM1 binding fluorescence, higher = more signal;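 further: score merges spot fluorescence with signal to noise from triplicate slides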
[6] = small-molecule microarray binders of probe aWnt5a, primary screen, biochemical, biotinylated probe, 635/667 nm fluorescence (AID 1113); conditions: higher = more signal;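 further: score merges 667 nm fluorescence intensity with signal-to-noise per printed feature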
[7] = small-molecule microarray binders of probe aShh, primary screen, biochemical, biotinylated probe, 635/667 nm fluorescence (AID 1114); conditions: higher = more signal;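 further: probe is biotin-labelled aShh protein from a stem cell growth factor screen; measures binding of labelled protein to compounds printed on the slide; score merges feature fluorescence at 667 nm with signal-to-noise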
[8] = small-molecule microarray binders of probe aNog, primary screen, biochemical, biotinylated probe, 635/667 nm fluorescence (AID 1115); conditions: higher = more signal;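 further: probe is biotinylated aNog protein used at 0.15 µg/mL for 1 h at 4 C; z-score combines 667 nm fluorescence of each spot with its signal to noise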
[9] = molecular target: Torsin-1A-interacting protein 1 (Homo sapiens) (UniProt Q5JTV8); assay: LAP1 binders from COS7 cell lysate, primary screen, small-molecule microarray, 635/667 nm fluorescence (AID 1116); conditions: COS7-hLAP1 lysate binding, 635 nm fluorescence, higher = more signal
[10] = molecular target: Alpha-bungarotoxin (Bungarus multicinctus) (UniProt P60615); assay: alpha-bungarotoxin binders on microarray, profiling panel, artefact control for SMM control protein annotation, biochemical, small-molecule microarray, Alexa647 label, 635/667 nm fluorescence (AID 1117); conditions: alpha-BTX-A647 binding fluorescence, higher = more signal
[11] = molecular target: Albumin (Bos taurus) (UniProt P02769); assay: bovine serum albumin binders on microarray, profiling panel, artefact control for SMM control protein annotation, biochemical, small-molecule microarray, Alexa647 label, 635/667 nm fluorescence (AID 1118); conditions: BSA-A647 binding, fluorescence 635 nm, higher = more signal;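 further: score merges 667 nm emission intensity and signal-to-noise per printed compound spot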
[12] = small-molecule microarray binders of probe aXIP, primary screen, biochemical, NeuroSMM set, 635/667 nm fluorescence (AID 1119); conditions: higher = more signal, called active from +8 up or from −8 down;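 further: probe is the protein aXip251-270 applied at 1 µg/mL to compound-printed slides; binding of probe to printed compounds measured as 667 nm fluorescence plus signal to noise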
[13] = small-molecule binders of probe aNOTCH3, primary screen, biochemical, small-molecule microarray, 635/667 nm fluorescence (AID 1120); conditions: higher = more signal;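 further: probe is a biotin-tagged antibody raised against NOTCH3 rather than NOTCH3 protein; score merges spot fluorescence near 667 nm with spot signal to noise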
[14] = small-molecule binders of probe aNOTCH2, primary screen, biochemical, small-molecule microarray, 635/667 nm fluorescence (AID 1121); conditions: higher = more signal;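 further: score merges feature fluorescence read at 667 nm with its signal to noise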
[15] = molecular target: Carbonic anhydrase 2 (Homo sapiens) (UniProt P00918); assay: CAII small-molecule binders, profiling panel, biochemical, small-molecule microarray, Alexa647-labelled CAII (AID 1122); conditions: CAII-A647 binding fluorescence, higher = more signal
[16] = COS7 lysate on small-molecule microarray, probe aHis, 635 nm (AID 1123); conditions: COS7 cell lysate, fluorescence, higher = more signal;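 further: z-score combines 667nm fluorescence intensity with signal-to-noise per printed compound spot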
[17] = compound binding in COS7 lysate, probe aLAP1, primary screen, cell lysate, small-molecule microarray (AID 1124); conditions: probe aLAP1, fluorescence, higher = more signal;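 further: lysate comes from COS7 cells expressing LAP1 and is applied at 0.3 µg/mL; score merges spot fluorescence near 667 nm with signal-to-noise over triplicate slides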
[18] = test system: Sam68 (KHDRBS1); assay: Sam68 small-molecule binders, primary screen, biochemical, small-molecule microarray, 635 nm fluorescence (AID 1125); conditions: small-molecule microarray binding, higher = more signal;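 further: score merges 667 nm channel intensity with signal to noise over triplicate slides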
[19] = test system: Chordin-like protein 2 (CHRDL2); assay: CHRDL2 small-molecule binders, primary screen, biochemical, small-molecule microarray, 635 nm fluorescence (AID 1126); conditions: small-molecule microarray binding, fluorescence 635 nm; higher = more signal;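 further: printed compound slides probed with Chrdl2 protein at 4 µg/mL for 1 h at 4 C; score merges 667 nm emission intensity with signal to noise over three replicate slides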
[20] = molecular target: Concanavalin-A (Canavalia ensiformis) (UniProt P02866); assay: ConA small-molecule binders, primary screen, artefact control for SMM control protein annotation, biochemical, small-molecule microarray, Alexa647 label, 635 nm (AID 1127); conditions: ConA-A647 binding fluorescence, higher = more signal;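 further: z combines 667 nm emission intensity with signal-to-noise across three replicate slides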
Concanavalin-A (Canavalia ensiformis), sequence (P02866 whole entry, looked up): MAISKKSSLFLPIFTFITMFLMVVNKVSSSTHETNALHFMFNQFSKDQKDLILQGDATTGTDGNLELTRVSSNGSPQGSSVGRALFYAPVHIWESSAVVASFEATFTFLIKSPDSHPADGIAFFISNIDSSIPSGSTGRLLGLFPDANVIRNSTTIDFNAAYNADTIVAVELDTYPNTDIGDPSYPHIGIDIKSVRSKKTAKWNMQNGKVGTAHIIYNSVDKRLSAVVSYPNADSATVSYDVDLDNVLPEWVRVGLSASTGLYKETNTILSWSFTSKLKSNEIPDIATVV

Torsin-1A-interacting protein 1 (Homo sapiens), sequence (Q5JTV8 whole entry, looked up): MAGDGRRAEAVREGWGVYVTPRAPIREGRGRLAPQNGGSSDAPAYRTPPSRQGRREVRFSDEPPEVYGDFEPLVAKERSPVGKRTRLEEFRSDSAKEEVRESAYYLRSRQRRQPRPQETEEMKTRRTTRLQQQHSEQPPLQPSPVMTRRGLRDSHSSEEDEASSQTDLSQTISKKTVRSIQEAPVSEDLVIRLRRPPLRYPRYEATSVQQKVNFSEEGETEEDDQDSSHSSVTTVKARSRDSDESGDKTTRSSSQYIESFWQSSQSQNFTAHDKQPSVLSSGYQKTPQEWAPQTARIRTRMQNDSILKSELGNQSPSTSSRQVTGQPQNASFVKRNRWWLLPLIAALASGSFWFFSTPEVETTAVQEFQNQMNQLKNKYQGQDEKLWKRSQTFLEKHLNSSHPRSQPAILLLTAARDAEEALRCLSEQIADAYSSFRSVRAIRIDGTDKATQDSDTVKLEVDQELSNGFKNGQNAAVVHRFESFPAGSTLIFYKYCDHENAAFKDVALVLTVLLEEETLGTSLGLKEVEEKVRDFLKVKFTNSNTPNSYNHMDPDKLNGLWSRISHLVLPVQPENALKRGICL
Albumin (Bos taurus), sequence (P02769 whole entry, looked up): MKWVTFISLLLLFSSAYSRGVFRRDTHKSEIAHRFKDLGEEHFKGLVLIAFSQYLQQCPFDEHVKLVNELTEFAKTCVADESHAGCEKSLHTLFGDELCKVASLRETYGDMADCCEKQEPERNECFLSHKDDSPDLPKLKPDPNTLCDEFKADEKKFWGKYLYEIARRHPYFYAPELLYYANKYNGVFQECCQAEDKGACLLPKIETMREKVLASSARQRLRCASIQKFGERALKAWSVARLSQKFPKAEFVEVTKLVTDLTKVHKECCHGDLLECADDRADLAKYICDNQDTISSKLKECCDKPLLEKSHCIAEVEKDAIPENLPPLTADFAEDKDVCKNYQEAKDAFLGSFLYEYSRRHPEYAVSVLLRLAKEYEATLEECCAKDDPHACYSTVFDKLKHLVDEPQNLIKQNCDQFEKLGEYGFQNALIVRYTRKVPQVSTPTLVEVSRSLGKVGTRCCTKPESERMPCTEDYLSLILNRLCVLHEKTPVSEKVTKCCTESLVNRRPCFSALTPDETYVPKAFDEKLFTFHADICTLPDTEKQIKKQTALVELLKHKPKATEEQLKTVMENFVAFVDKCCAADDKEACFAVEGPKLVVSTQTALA
Alpha-bungarotoxin (Bungarus multicinctus), sequence (P60615 whole entry, looked up): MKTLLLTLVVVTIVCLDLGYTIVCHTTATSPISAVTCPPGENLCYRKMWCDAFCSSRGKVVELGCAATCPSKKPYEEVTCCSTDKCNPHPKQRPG
Left-right determination factor 2 (Homo sapiens), sequence (O00292 whole entry, looked up): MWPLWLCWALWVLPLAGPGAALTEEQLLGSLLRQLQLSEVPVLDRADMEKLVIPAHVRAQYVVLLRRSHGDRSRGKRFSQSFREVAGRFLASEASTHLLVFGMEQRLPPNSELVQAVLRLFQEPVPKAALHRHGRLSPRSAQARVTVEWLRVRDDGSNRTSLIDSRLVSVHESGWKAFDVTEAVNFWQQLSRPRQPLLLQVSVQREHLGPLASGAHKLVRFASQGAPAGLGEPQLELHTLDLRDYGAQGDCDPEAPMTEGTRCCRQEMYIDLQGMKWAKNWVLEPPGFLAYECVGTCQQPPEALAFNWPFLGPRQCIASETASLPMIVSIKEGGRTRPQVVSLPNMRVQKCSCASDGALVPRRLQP

Structure (SMILES)	composite z-score [1]	z-score [2]	composite z-score [3]	composite z-score [4]	composite z-score [5]	composite z-score [6]	composite z-score [7]	composite z-score [8]	composite z-score [9]	composite z-score [10]	composite z-score [11]	composite Z-score [12]	composite z-score [13]	composite z-score [14]	composite z-score [15]	composite z-score [16]	composite z-score [17]	composite z-score [18]	composite z-score [19]	composite z-score [20]
COCCCNC(=O)[C@@]1(Sc2ccc(C)cc2)CC(=O)N(C2CCCCC2)[C@@H]1c1ccc(CO)cc1	0.104	-1.19	-0.942	-0.206	0.0573	-0.0799	-0.0643	0.684	0.447	-0.255	-0.111	-0.513 (inactive)	-0.337	-0.12	0.71	1.62	1.21	-0.281	-0.975	-0.305
COC1OC[C@]2(C)[C@H]3C4=C(CN2C(=O)OC(C)(C)C)[C@H](C)C(CO)C(CO)C4CC[C@@H]13 (stereo not given in full)	1.22	-1.3	-0.134	2.62	1.39	-0.0007	0.605	1.04	2.14	2.39	1.1	0.0112 (inactive)	0.239	0.35	0.805	2.88	0.875	1.31	-0.675	1.17
C=C(C)C1CCC(C(O)C2C=CC3C(=O)N(C)C(=O)C3N2N2CCCCC2)CC1 (stereo not given)	1.44	-0.385	0.67	0.949	0.763	0.048	0.413	0.751	0.555	1.89	0.735	0.172 (inactive)	0.223	0.0598	0.514	2.03	0.386	1.29	1.24	1.12
CC(C)N1C(=O)c2ccccc2[C@@H](C(=O)NC2CC2)[C@@H]1c1ccc(CO)cc1	-0.142	0.0045	0.415	1.01	0.343	-0.0236	-0.282	-0.288	0.997	0.654	0.368	0.131 (inactive)	0.0246	-0.161	0.742	0.467	0.37	0.343	0.593	0.697
COCCOC(=O)N1C(=O)[C@@]2(c3cc(C#Cc4ccc(OC)cc4)ccc31)[C@H](c1ccccc1OCCO)N1[C@H](c3ccccc3)[C@H](c3ccccc3)OC(=O)[C@H]1[C@@H]2C(=O)N1CCCCCCC1	1.03	-1.36	1.17	2.84	1.6	1.26	2.59	3.38	5.26	1.8	0.164	6.24 (inactive)	1.81	0.956	0.934	2.08	0.512	0.484	1.43	0.908
COC(=O)[C@@]1(Cc2ccc(OC)cc2)[C@H]2c3cc(C(=O)N(C)C)n(Cc4ccc(Cl)c(C(F)(F)F)c4)c3C[C@H]2CN1C(=O)c1ccccc1	1.39	-2	-0.566	1.41	1.12	0.235	1.19	2.18	0.535	0.99	0.962	0.579 (inactive)	0.406	0.29	0.377	2.65	0.0516	1.26	-0.763	0.952
COCCOC(=O)N1C(=O)[C@@]2(c3cc(C#CC4=CCCCC4)ccc31)[C@H](C(=O)N1CCCCCCC1)[C@H]1C(=O)O[C@H](c3ccccc3)[C@H](c3ccccc3)N1[C@@H]2c1ccc(O)cc1	1.26	-1.35	0.134	0.765	0.522	-0.001	0.156	-0.0901	0.775	0.743	0.25	0.0769 (inactive)	0.183	0.103	0.334	2.17	0.147	1.25	0.277	0.622
COc1ccccc1CN1C(=O)c2ccccc2[C@](Cc2ccccc2I)(C(=O)NCC(F)(F)F)[C@@H]1c1ccc(CO)cc1	0.905	-1.16	-0.201	2.03	0.731	0.0559	-0.106	0.0286	1.42	1.36	0.832	-0.46 (inactive)	0.073	-0.057	0.824	1.95	0.311	1.29	-1.12	1.15
COc1ccc([Si](C)(C)[C@@H]2[C@@H](CC(=O)N(CCO)Cc3ccccc3)O[C@]3(C(=O)N(Cc4cccc(N5CCOC5=O)c4)c4ccccc43)[C@H]2C)cc1	-0.139	-3.7	0.538	-0.561	-0.44	-0.173	-0.0011	-0.237	0.861	1.2	-0.256	1.28 (inactive)	-0.269	-0.0993	0.596	1.22	0.766	1.3	0.647	1.08
[N-]=[N+]=Nc1ccccc1C[C@]1(C(=O)N2CCOCC2)N=C(c2ccc(OCCCO)cc2)O[C@H]1c1ccccc1	1.04	-1.81	0.444	1.17	0.173	0.104	-0.153	0.347	1.18	1.31	0.806	0.339 (inactive)	-0.0902	-0.204	0.627	1.99	0.221	1.36	0.764	1.15
CN1C(=O)C2C=CC(C(O)c3cccc4ccccc34)N(N3CCCCC3)C2C1=O (stereo not given)	0.817	-0.474	0.349	2.23	1.02	-0.027	-0.0055	1.04	2.45	1.67	0.918	0.353 (inactive)	0.246	0.0502	0.586	2.75	0.59	1.31	-0.227	1.17
